# HT1080-NT tox – kills 2HG-producing HT-1080-NT fibrosarcoma cells; HT-1080-NT fibrosarcoma viability, CellTiter-Glo ATP luminescence, 48 h; hit rate 1.6% among 360,000; Potency, µM (top dose mostly 46.1 µM), for the others: at the top dose activity, negative = less viability, most hits filed as cytotoxic; AID 686970;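 also: NT is the 2HG producing partner of a matched IDH1 knockdown line; 0% = DMSO-treated cells and -100% = media-only wells without cells; nearly all actives have a fitted effect of over 55% in size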
#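 HT-1080-NT fibrosarcoma cells (2HG-overproducing), 750 cells/well in RPMI with 5% FBS, dosed after 2 h and incubated 48 h at 37C. CellTiter-Glo luminescence normalized to DMSO and no-cell wells; concentration-response curves fitted and classed.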
# HT1080 IDH1KD tx – kills HT-1080 cells with IDH1 knockdown. HT-1080 IDH1 knockdown viability, ATP luminescence, 48 h. Potency, µM (titrated, usually from 46.1 µM), for inactives: at the highest dose activity, negative = toxicity, hits mostly cytotoxic. hit rate 2% among 360,000. AID 686971;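 also: 0% = DMSO wells and -100% = cell-free medium wells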
#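 After a 2 h attachment period, IDH1KD HT-1080 cells took pin-transferred compound for 48 h at 37 °C; ATP-based luminescence after 10 min room-temperature reagent incubation reported viability.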
# DT40 TDP1 CPT – DT40-hTDP1 cell growth loss with CPT; AID 686979; Potency, µM (series often up to 46.2 µM), for inactives: top-dose activity change, negative = growth inhibition, usual class: inhibitors; chicken DT40 Tdp1-/-;hTDP1 cells + 20 nM CPT, ATP luminescence, 48 h; hit rate 12% among 420,000; also: nearly all actives have a fitted effect of over 55% in size
#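 Chicken DT40 Tdp1-/- cells complemented with human TDP1, 400 cells/well, exposed to compounds plus 20 nM camptothecin for at least 48 h at 37 C; viability read as ATP content by CellTiter-Glo luminescence.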
# KB-V1 MDR tox – KB-V1 MDR subline cytotoxicity | KB-V1 MDR cells viability, CellTiter-Glo, 72 h | Potency, µM (highest dose often 46.1 µM), actives largely listed as cytotoxic | hit rate 3.4% among 400,000 | AID 1347076; also: nearly all actives have a fitted effect of over 60% in size
#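 Readout: CellTiter-Glo luminescence, 10 min after addition. Cells: KB-V1 MDR subline, 72 h at 37 degrees C with compound. Analysis: corrected, normalized data fitted to concentration-effect curves.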
# KB-3-1 tox – kills parental KB-3-1 adenocarcinoma cells | KB-3-1 viability, CellTiter-Glo ATP luminescence, 72 h | Potency, µM (highest dose often 46.1 µM), usual class: cytotoxic | hit rate 1.4% among 400,000 | AID 1347075; also: nearly all actives have a fitted effect of over 60% in size
#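 Viability of parental KB-3-1 cells, measured by CellTiter-Glo luminescence, followed a 72 h incubation at 37 °C with pinned compounds in phenol-red-free DMEM containing 10% FBS.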
# DT40 TDP1 no CPT – qHTS for Inhibitors of human tyrosyl-DNA phosphodiesterase 1 (TDP1): qHTS in cells in absence of CPT; DT40 Tdp1-/- hTDP1 cells, no CPT, ATP luminescence, 48 h; Potency, µM (highest dose often 46.2 µM), for the others: at the highest dose activity change, negative = growth inhibition, hits mostly inhibitors; hit rate 15% among 420,000; also: nearly all actives have a fitted effect of over 55% in size
#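 Camptothecin absent (DMSO only). Human TDP1-complemented DT40 knockout cells, 400 cells/well, 37 °C for minimum 48 hr; ATP measured via CellTiter-Glo, 30 min dark incubation, luminescence.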
# Starred values were filed as active, the others as inactive; i = inactive; u = inconclusive; x = no result given; [ ] = remark or other dose. Shown are actives, neighbours in structure and some others; about 19% of the full set was active somewhere. Calls follow the shape of the dose curve; as a rule, active = well fitted curve in the direction sought with a large enough effect; inconclusive = small, poorly fitted or top-dose-only effect, or another doubt; inactive = no such curve, though single readings can be large; an effect the other way counts as inactive or inconclusive. Unless noted, % is scaled to controls: 0 for no effect and ±100 for the full control effect; potency is read from the fitted curve at half-maximal effect.
SMILES,HT1080-NT tox,HT1080 IDH1KD tx,DT40 TDP1 CPT,KB-V1 MDR tox,KB-3-1 tox,DT40 TDP1 no CPT
COc1ccc(-n2nc3c(N4CCC(C(=O)NCc5cccc(F)c5)CC4)nnc(C)c3c2C)cc1,x,x,9.2µM*,i,i,10.3µM*
COc1ccc(CNC(C)(C)C)cc1Cl,23.1%,6.5%,5.2%,i,i,-6.1%
CCOc1cc(C(=O)Nc2ccc(-c3cn4cccnc4n3)cc2)cc(OCC)c1OCC,x,x,11.6µM*,x,x,9.2µM*
CC(=O)c1ccc(N2CCN(C(=O)c3cc(S(=O)(=O)N4CCOCC4)ccc3C)CC2)cc1,1.9%,0.8%,-21.3%,i,i,-27.2%
C[C@@H]1CN([C@H](C)CO)C(=O)CCCn2nncc2CO[C@H]1CN(C)Cc1ccc(O)cc1,-3.0%,0.3%,5.7%,i,i,6.1%
COc1ccc2[nH]c(=O)c(CNc3ccccc3)cc2c1,-1.0%,-0.5%,4.11µM*,i,u,u
COc1cccc(C(=Cc2ccc([N+](=O)[O-])cc2)C(=O)O)c1,5.2%,9.7%,u,i,u,u
O=S(CC(O)(c1ccccc1)c1ccccc1)CC(O)(c1ccccc1)c1ccccc1,u,u,18.4µM*,u,u,18.4µM*
COc1ccc(Cc2nc3ccc(C(=O)NCCc4ncccc4C)cc3o2)cc1OC,-2.3%,-6.1%,20.6µM*,i,i,23.1µM*
CCCCCCSc1cccc(-c2nc3ccc(C)cn3c2NC2CCCCC2)c1,0.0%,u,u,i,i,u
NC(=S)N/N=C/c1ccc(-c2ccc(SC(F)F)cc2)o1,u,u,3.66µM*,i,u,5.17µM*
C#Cc1ccc(NC(=O)C2(C)CCN2C(=O)CC(c2ccccc2)c2ccccc2)cc1 (stereo not drawn),u,u,16.4µM*,u,u,u
CC1CCN(S(=O)(=O)c2ccc3c(ccc(=O)n3CC(=O)Nc3cccc(F)c3)c2)CC1,x,x,14.6µM*,u,i,13µM*
O=C(C[N+]1(CC#Cc2ccccc2)CCCCC1)c1ccccc1,1.7%,-7.0%,16.4µM*,i,i,20.6µM*
O=C(Nc1ccc2c(c1)CCC2)c1cnn2c1NC(c1ccco1)CC2C(F)(F)F (stereo not drawn),u,23.1µM*,11.6µM*,i,i,-57.9%
Cc1c(NS(=O)(=O)c2ccc(N(C)C3CCCCC3)c([N+](=O)[O-])c2)c(=O)n(-c2ccccc2)n1C,-4.4%,-0.5%,u,14.6µM*,u,u
O=C(O)c1cocc1C(=O)O,-9.0%,9.0%,-2.4%,i,i,-22.3%
COc1cccc(NC(=O)CN2CCC(NC(=O)c3ccccc3C)CC2)c1,-7.0%,-6.9%,-7.9%,i,i,-1.6%
COC(=O)CCSCC(=O)N1N=C(c2ccc(OC)cc2)CC1c1cccc(OC)c1OC (stereo not drawn),-14.0%,-6.5%,u,i,i,u
COC(=O)/C(=C/c1ccco1)NC(=O)c1ccccc1,-4.7%,-2.0%,2.5%,i,i,-14.0%
OC[C@H]1O[C@@H](c2nc(-c3ccc(Br)cc3)no2)C[C@@H]1O,5.9%,9.2%,-24.5%,i,i,u
Cc1ccc(C2(C)NC(=O)N(CC(=O)N(C)CC(=O)Nc3cccc4ccccc34)C2=O)cc1 (stereo not drawn),-12.3%,-0.7%,-25.0%,i,i,-26.8%
CC(C)c1nnc(NC(=O)C2CCN(S(=O)(=O)c3ccc(-n4cnnn4)cc3)CC2)s1,-1.9%,9.8%,-4.8%,i,i,5.1%
CCN(CC)CCNc1ccc(CO)c2sc3ccccc3c(=O)c12,11.6µM*,20.6µM*,0.581µM*,u,16.4µM*,1.16µM*

# Screens from PubChem.
